Sampled rows, rich in hits. Any-hit rate of the full collection: about 2.6%.
PTAP-TSG101 blk = qHTS Validation Assay for Inhibitors of HIV-1 Budding by Blocking the Interaction of PTAP/TSG101: Sytravon Library Screen. Tumor susceptibility gene 101 protein (Homo sapiens), Q99816. Fluorescence polarization, FITC-PTAP peptide/Tsg101, 20 min. Potency, µM (top dose mostly 115 µM), usual class: inhibitors. 44,000 tested, under 10 active. AID 1347069, 2019
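FITC-labeled PTAP peptide (50 nM final) binding to Tsg101 binding domain (10 uM final) read by fluorescence polarization after 20 min at r.t. in HEPES pH 7.5 buffer. Actives by CRC class, <25 µM.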
GALC G270D up = A Novel Cell-Based Assay to Identify Small Molecules for B -Galactocerebrosidase; P54803; 145M-Twi-hGALC-G270D cells (Twitcher mouse brain line with human GALC G270D), HMU-beta-Gal fluorescence, 48 h; Potency, µM (titrated, usually from 57.5 µM), actives largely listed as activators; 45,000 tested, 0.1% active; AID 1159614, 2016; note: nearly all actives have a fitted effect of over 65% in size
Target sequence (P54803 whole entry G286D): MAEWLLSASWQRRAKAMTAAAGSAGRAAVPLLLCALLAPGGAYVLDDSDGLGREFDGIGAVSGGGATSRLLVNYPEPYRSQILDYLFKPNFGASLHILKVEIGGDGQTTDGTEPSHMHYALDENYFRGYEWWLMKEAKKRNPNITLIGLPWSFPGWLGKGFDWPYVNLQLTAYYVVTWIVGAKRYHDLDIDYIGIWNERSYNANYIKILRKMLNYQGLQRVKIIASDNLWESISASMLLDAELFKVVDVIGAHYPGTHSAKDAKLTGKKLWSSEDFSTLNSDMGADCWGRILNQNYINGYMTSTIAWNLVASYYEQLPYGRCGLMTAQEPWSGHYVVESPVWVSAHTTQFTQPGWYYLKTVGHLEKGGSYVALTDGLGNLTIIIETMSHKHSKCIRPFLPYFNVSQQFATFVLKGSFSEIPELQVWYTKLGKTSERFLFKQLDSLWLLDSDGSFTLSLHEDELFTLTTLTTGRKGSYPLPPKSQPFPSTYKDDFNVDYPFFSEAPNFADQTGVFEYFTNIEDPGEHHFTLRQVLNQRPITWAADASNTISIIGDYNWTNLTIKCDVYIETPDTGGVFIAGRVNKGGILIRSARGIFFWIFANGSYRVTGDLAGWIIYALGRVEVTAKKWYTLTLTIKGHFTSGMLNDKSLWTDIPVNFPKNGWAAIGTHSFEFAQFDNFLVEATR
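Live 145M-Twi cells (Twitcher mouse brain-derived, GALC-null) stably expressing human GALC-G270D, with a wild-type GALC line, were compound-treated. Residual GALC activity was then read as fluorescence from 0.1 mM final HMU-β-gal at pH 5.2; higher signal means activation.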
GALK inh = qHTS Assay for Inhibitors of Human Galactokinase (GALK): NCGC Sytravon Library Screen | P51570 | recombinant GALK, Kinase-Glo ATP luminescence, 1 h | Potency, µM (doses to about 57.5 µM), usual class: inhibitors | 44,000 tested, under 10 active | AID 1347072, 2019
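5 nM GALK with 35 µM ATP and 100 µM galactose in HEPES pH 8.0, MgCl2, NaCl, DTT, BSA; 1 h RT reaction, remaining ATP detected by Kinase-Glo Plus luminescence after 10 min; qHTS concentration series.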
GPR32 ag = qHTS for Agonists of Human Resolvin D1 Receptor DRV1 | AID 1346428, 2018 | activation, % at 76.9 µM | Probable G-protein coupled receptor 32 (Homo sapiens), O75388 | CHO-K1 GPR32 beta-arrestin PathHunter luminescence, 90 min; zero percent set by DMSO-only wells | 48,000 tested, 2.5% active;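 active = activation of at least 60% and not above a set upper limit, about 1 call in 100 departs from these limits; inconclusive = activation of 40% to 60%, or above that upper limit; inactive = activation under 40%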
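Beta-arrestin recruitment read-out: luminescence from complemented beta-Gal in CHO-K1 GPR32 PathHunter cells, measured 1 h after detection reagent at ambient temperature following 90 min compound exposure at 37 °C; DMSO served as basal (EC0) control.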
B2AR arrestin ag = qHTS assay of beta-arrestin-biased ligands of beta2-adrenergic receptor: NCGC Sytravon Library Screen; HTLA Tango cells, beta-arrestin recruitment, luciferase luminescence, 18 h; Potency, µM (series often up to 46.1 µM), hits mostly activators; 44,000 tested, under 10 active
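Tango cells (recombinant beta2-AR, beta-arrestin, tTA-driven luciferase), 1500/well in DMEM 1% FBS, treated 18 h at 37 °C with compounds up to 46 µM; luciferin mix added, luminescence read after 15 min; %activity curves fitted and curve-classed.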
FH mod = Identification of activators of human fumarate hydratase by quantitative high-throughput screening; FH coupled MDH/diaphorase resazurin fluorescence, 15 min; 54,000 tested, 0.22% active; AID 1347055, 2019; Potency, µM (top dose mostly 79.9 µM), hits mostly inhibitors; note: the screen sought activators but most active calls are inhibition curves; nearly all actives have a fitted effect of over 45% in size
Numbers stand for hits; - = inactive; ? = inconclusive; . = no result shown; ! = not confirmed by another sample; [ ] = remark or other dose. Unless noted, calls come from the whole dose curve; as a rule, active = well fitted curve in the direction sought with a large enough effect; inconclusive = small, poorly fitted or top-dose-only effect, or another doubt; inactive = no such curve, though single readings can be large; an effect the other way counts as inactive or inconclusive.

SMILES | PTAP-TSG101 blk | GALC G270D up | GALK inh | GPR32 ag | B2AR arrestin ag | FH mod
COc1cccc(CCc2ccccc2OCC(CN(C)C)OC(=O)CCC(=O)O)c1 (centres undefined) | . | - | . | 94.8 | . | -
CC(C)OC(=O)c1cc(C(=O)OC(C)C)cc([N+](=O)[O-])c1 | . | - | . | - | . | -
C/C=C/C=C/C=C/C(=O)O[C@@H]1C=C2COC(=O)[C@]2(O)[C@@]2(C)CCCC(C)(C)[C@H]12 | . | . | . | . | . | -
COc1ccc(S(=O)(=O)N2CCC[C@H]2C(=O)Nc2cc(C)cc(C)c2)cc1 | . | . | . | . | . | -
O=C(CN1C=NS(=O)(=O)c2ccc(C(F)(F)F)cc21)Nc1cccc(C(F)(F)F)c1 | - | - | - | 99 | - | -
CCCCCN=C(N)NN=Cc1c[nH]c2ccc(OC)cc12 | . | . | . | . | . | -
OC[C@H]1O[C@@H](Oc2ccc(O)c3cccc(O)c23)[C@H](O)[C@@H](O)[C@@H]1O | . | . | . | . | . | -
CC(C)OC(=O)C(C(=O)OC(C)C)=C1SC=CS1 | . | - | . | 73 | . | -
CCc1nonc1NC(=O)c1oc2ccc(C)cc2c1C | - | - | - | - | - | -
CO[C@H]1O[C@@H]2O[C@@]3(C)CCC4[C@H](C)CCC([C@H]1C)[C@]42OO3 (some centres undefined) | . | . | . | . | . | -
CCCN(CCC)CC(O)Cn1cc(/C=C/C(=O)c2ccc(OC)cc2)c2ccccc21 (centres undefined) | - | 28µM | - | - | - | -
Cc1ccc(NC(=O)c2cc(S(=O)(=O)N3CCOCC3)c(Cl)cc2Cl)cc1 | - | - | - | 84.0 | - | -
Cc1ccc(NC(=O)C2CCC(CNS(=O)(=O)c3cccc4nsnc34)CC2)c(C)c1 (centres undefined) | - | - | - | - | - | -
CNCCC(Oc1ccc(C(F)(F)F)cc1)c1ccccc1 (centres undefined) | . | - | . | 104! | . | -
Cc1cc(C)cc(Nc2ncnc3sc4c(c23)CCCC4)c1 | - | - | - | - | - | -
CC[C@H]1OC(=O)[C@H](C)C(O[C@H]2C[C@@](C)(OC)[C@@H](O)[C@H](C)O2)[C@H](C)[C@@H](OC2O[C@H](C)C[C@H](N(C)C)[C@H]2O)[C@](C)(O)C[C@@H](C)CN(C)[C@H](C)[C@@H](O)[C@]1(C)O (some centres undefined) | . | . | . | . | . | -
Cn1ccc2c(OCC(=O)NCc3ccccc3Cl)cccc2c1=O | - | - | - | 86 | - | -
CCCCN(CC)C(=O)C1CCC(CNS(=O)(=O)c2cccc3nsnc23)CC1 (centres undefined) | - | - | - | 68 | - | -
OCc1cc(C(O)CNCCCCCCOCCCCc2ccccc2)ccc1O (centres undefined) | . | - | . | 107.7! | . | ?
O=C(Nc1nc2n(n1)C(c1ccccc1)C=C(c1ccc(Cl)cc1)N2)c1ccco1 (centres undefined) | - | - | - | - | - | -
COC1CC(OC2CCC3(C)C(=CCC4C3C(OC(C)=O)C(OC(=O)/C=C/c3ccccc3)C3(C)C(C(C)O)CCC43O)C2)OC(C)C1OC1CC(OC)C(OC2OC(C)C(OC3OC(CO)C(O)C(O)C3O)C(OC)C2O)C(C)O1 (centres undefined) | . | . | . | . | . | -[13.5 µM]
CCCN(CCC)CC(O)Cn1cc(/C=C/C(=O)c2ccc(C)cc2)c2ccccc21 (centres undefined) | - | - | - | - | - | -
Cc1ccc(CNS(=O)(=O)c2ccc3[nH]c4c(c3c2)CCCCC4)cc1 | - | - | - | ? | - | -
CCCN(CCC)c1nc(-c2ccccc2F)nc2ccccc12 | - | - | - | - | - | -
COc1ccccc1NC(=O)CSc1nnc(NC(=O)Nc2ccc(C)cc2)s1 | - | - | - | 78 | - | -
SMILES | PTAP-TSG101 blk | GALC G270D up | GALK inh | GPR32 ag | B2AR arrestin ag | FH mod
Cc1nnc(NC(=O)c2ccccc2)s1 | - | - | - | - | - | -
N#C/C(=C\c1ccc(-c2ccc(C(=O)O)cc2)o1)c1nc2ccccc2[nH]1 | - | - | - | - | - | 28µM
Cc1ccc(NC(=O)Cn2c(=O)oc3cc(S(=O)(=O)N4CCCCC4)ccc32)c(C)c1 | - | - | - | 115 | - | -
Cc1cc(C)c2c(N)c(C(=O)Nc3ccccc3C(F)(F)F)sc2n1 | - | - | - | 89.4 | - | -
Cc1cc(C)cc(NS(=O)(=O)c2ccc(-n3cccn3)cc2)c1 | - | - | - | - | - | -
CCc1nonc1NC(=O)c1oc2ccccc2c1C | - | - | - | 66 | - | -
CCc1cccc(NS(=O)(=O)c2ccc(-n3cccn3)cc2)c1 | - | - | - | 86 | - | -
CCc1cccc(NC(=O)Cn2c(=O)n(CC(=O)NCCc3ccccc3)c(=O)c3ccccc32)c1 | - | - | - | 81.2 | - | -
CCOc1ccc(NC(=O)C2CC(=O)NC(=Nc3ccc(Cl)c(Cl)c3)S2)cc1 (centres undefined) | - | - | - | - | - | -
COc1ccc(C(=O)/C=C/c2cn(CC(O)CN(CC(C)C)CC(C)C)c3ccccc23)cc1 (centres undefined) | - | 22µM | - | - | - | -
COc1ccc(CNS(=O)(=O)c2cc3c(cc2Cl)N(C(C)=O)CCO3)cc1 | 35.5µM | - | - | - | - | -
Fc1ccccc1Cc1cn2cc(-c3ccc(Cl)cc3)nc2s1 | - | - | - | 68.2 | - | -
C[C@]1(C(=O)Nc2ccc(F)nc2)CCCN1c1nc(Nc2cc(C3CC3)[nH]n2)c2cccn2n1 | . | . | . | . | . | -
CCCCc1ccc(NC(=O)COc2cccc3c(=O)n(C)ccc23)cc1 | - | - | - | 60 | - | -

Assay outcomes deposited in PubChem BioAssay by National Center for Advancing Translational Sciences (NCATS).
